Assay outcomes as filed in PubChem BioAssay.
The list is not random: actives were taken first. Their share in the collection is about 7.5%.
KinaseGlo FLuc = Counterscreen for Luciferase (Kinase-Glo TM) Inhibition. Luciferin 4-monooxygenase (Photuris pensylvanica), Q27757. Kinase-Glo luciferase, ATP luminescence, 8 min. Potency, µM (series often up to 38.3 µM), inactives show top-dose activity change, negative = inhibition, usual class: inhibitors. 0.28% of 200,000 active. AID 1379, 2008; also: % is scaled to controls: 0 for no effect and ±100 for the full control effect; nearly all actives have a fitted effect of over 60% in size
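Recombinant Kinase-Glo luciferase, 10 uM ATP (linear range), luciferin; imidazole pH 7.2 / KCl / MgCl2 / Tween / BSA buffer; 8 min RT; luminescence.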
Rab9 prom act = qHTS Assay for Rab9 Promoter Activators; AID 485297, 2010; Potency, µM (doses to about 9.22 µM), without a hit: at the top dose activation, negative = inhibition, usual class: activators; 2.8% of 320,000 active; Huh7 Rab9 promoter-luciferase reporter, luminescence, 24 h; also: % of control where 0% means no effect; nearly all actives have a fitted effect of over 60% in size
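Quantitative HTS format; Huh7 Rab9-luciferase reporter cells (1500/well) receive compound 2 h post-plating, incubate 24 h at 37 °C, then get luciferase reagent for 10 min before luminescence reading.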
NPC1 promoter act = qHTS Assay for NPC1 Promoter Activators; Huh7 NPC1 promoter luciferase reporter, 24 h; Potency, µM (highest dose often 9.22 µM), without a hit: at the top dose activation, usual class: activators; 2.4% of 320,000 active; AID 485313, 2010; also: % of control where 0% means no effect; nearly all actives have a fitted effect of over 60% in size
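Luminescence from an NPC1 promoter-driven luciferase reporter in stably transfected Huh7 cells was measured after 24 h compound treatment at 37 °C, followed by 10 min ambient incubation with luciferase detection reagent.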
ELG1 genotoxic = qHTS screen for small molecules that induce genotoxicity in human embryonic kidney (HEK293T) cells expressing luciferase-tagged ELG1; 1.3% of 330,000 active; Potency, µM (highest dose often 46 µM), inactives show top-dose activity change, positive = activation, hits mostly activators; HEK293T ELG1-luciferase reporter, luminescence, 16 h; AID 504466, 2011; also: % of control where 0% means no effect; nearly all actives have a fitted effect of over 60% in size
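DMSO vehicle served as control against compound-treated ELG1-luciferase HEK293T cells; exposure lasted 16 hr at 37 °C and 5% CO2, followed by ONE-Glo luminescence detection after 30 min.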
SMN2 splice enh = qHTS Assay for Enhancers of SMN2 Splice Variant Expression | HEK293 SMN2-luciferase splicing reporter, luminescence, 30-36 h | Potency, µM (doses to about 46.1 µM), for the others: top-dose activity change, positive = activation, hits mostly activators | 2.8% of 210,000 active; also: % of control where 0% means no effect; nearly all actives have a fitted effect of over 55% in size
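HEK293 cells carry an SMN2 […]–luciferase reporter in which exon 7 inclusion puts luciferase in frame. Cells were plated 10-12 h before compound addition, then incubated 30-36 h at 37C. ONE-Glo luminescence was read; sodium butyrate at 4.5 mM final served as control.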
FLuc counter = qHTS profiling assay for firefly luciferase inhibitor/activator using purifed enzyme and Km concentrations of substrates (counterscreen for miR-21 project); 6.9% of 360,000 active; Luciferin 4-monooxygenase (Photinus pyralis), P08659; Potency, µM (highest dose often 57.5 µM), for inactives: at the highest dose activity change, negative = inhibition, hits mostly inhibitors; AID 588342, 2011; purified FLuc, Km substrates, luminescence inhibition;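 also: plate controls were vehicle for no effect and reference inhibitor for full effect; nearly all actives have a fitted effect of over 55% in size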
Target sequence (P08659 whole entry, looked up): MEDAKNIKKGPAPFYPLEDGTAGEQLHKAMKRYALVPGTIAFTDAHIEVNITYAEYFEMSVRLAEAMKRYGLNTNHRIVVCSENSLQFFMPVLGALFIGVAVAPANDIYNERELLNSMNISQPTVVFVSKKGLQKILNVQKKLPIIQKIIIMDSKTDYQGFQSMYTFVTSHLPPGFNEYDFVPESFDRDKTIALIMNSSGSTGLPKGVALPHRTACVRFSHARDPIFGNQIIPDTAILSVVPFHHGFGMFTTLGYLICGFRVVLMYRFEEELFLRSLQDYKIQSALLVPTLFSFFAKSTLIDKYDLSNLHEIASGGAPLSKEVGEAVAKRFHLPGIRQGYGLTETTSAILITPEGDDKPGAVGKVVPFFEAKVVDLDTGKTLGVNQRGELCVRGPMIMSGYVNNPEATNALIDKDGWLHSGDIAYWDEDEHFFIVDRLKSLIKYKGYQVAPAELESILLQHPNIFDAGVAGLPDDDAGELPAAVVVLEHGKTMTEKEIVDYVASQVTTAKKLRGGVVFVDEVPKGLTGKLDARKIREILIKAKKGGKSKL
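Purified P. pyralis luciferase, 10 nM final, with Km-level 10 uM D-luciferin and 10 uM ATP in 50 mM Tris acetate pH 7.5, 10 mM Mg acetate, 0.01% Tween-20, 0.05% BSA; 6-point qHTS titration about 60 µM downward; luminescence read.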
* = called active by the depositor; ? = inconclusive; . = no result given; [ ] = remark or other dose. Calls follow the shape of the dose curve; as a rule, active = well fitted curve in the direction sought with a large enough effect; inconclusive = small, poorly fitted or top-dose-only effect, or another doubt; inactive = no such curve, though single readings can be large; an effect the other way counts as inactive or inconclusive. Potency is read from the fitted curve at half-maximal effect.

SMILES | KinaseGlo FLuc | Rab9 prom act | NPC1 promoter act | ELG1 genotoxic | SMN2 splice enh | FLuc counter
O=[N+]([O-])c1ccccc1/C=C/C=N/N1CCCCC1 | -3% | 2.2µM* | ? | 4.6µM* | 16µM* | 11µM*
COc1ccc(NC(=O)CSc2nncs2)cc1S(=O)(=O)N1CCCCC1 | . | . | . | 0% | . | .
CC(=O)c1csc(COc2ccc(Cl)cc2)n1 | . | 0.79µM* | 0.89µM* | ? | . | 24µM*
Cc1c(-c2nsc(NC(=O)c3cccs3)n2)nnn1-c1ccc(Br)cc1 | . | . | . | . | . | 2%
Cc1ccccc1C(=O)Oc1cccc2c(O)cccc12 | . | 7% | 8% | -1% | . | ?
COc1ccc(Oc2ccc(-c3ccn[nH]3)cc2)cc1 | . | ? | ? | 10% | . | 24µM*
COc1ccccc1NC(=O)c1ccc(-c2ccccc2F)o1 | 0% | ? | 18% | 8% | ? | -8%[2.3 µM]
CCOc1ccc(N(CC)C(=O)c2cc3c(s2)-c2ccccc2OC3)cc1 | . | . | . | . | -28% | -5%
COC(=O)c1cnc(SCC(=O)c2ccccc2)n1C | . | 1.1µM* | 1µM* | ? | . | 3.4µM*
O=[N+]([O-])c1cc(/C=N/NC(=S)Nc2ccccc2Cl)ccc1Cl | -1% | -10% | 2% | -4% | 8% | 6%
Cc1ccc(NC(=O)Cn2cnc3c(=O)n(C)c(=O)n(C)c32)c(C)c1 | -3% | -5% | 2% | 0% | -23% | 0%
COc1ccc(C(=O)NCC(=O)Nc2cccc(S(=O)(=O)N3CCCC3)c2)cc1 | . | . | . | 3% | . | .
Cc1nnc(SCc2cc(=O)[nH]c(=S)[nH]2)s1 | 5% | -3% | -1% | -2% | ? | -3%
CCCCCCc1c(C)c2c(cc(C)c3c(C)c(C)oc32)oc1=O | . | . | . | . | 13% | -5%
N/C(=N\OC(=O)COc1ccc(Cl)cc1Cl)c1ccccn1 | -8% | 0.71µM* | 0.79µM* | 1.2µM* | . | 0.76µM*
O=C(Nc1ccccc1Cl)c1cc(=O)c2ccccc2o1 | . | ? | 3.5µM* | ? | . | 15µM*
CC(=O)c1c(C)[nH]c(C(=O)CSc2ccc(F)cc2)c1C | . | 17% | ? | 6% | . | 13µM*
CCC(=O)C1CCCN(C(=O)CCc2nnc(-c3ccc4c(c3)OCO4)o2)C1 (stereo not drawn) | . | ? | 14% | ? | . | ?
C1=C(c2ccccc2)Nc2ccccc2N=C1c1ccccc1 | -1% | -2% | -1% | -5% | -43% | -1%
Cc1ccc(C(=O)Nc2ccccc2C(=O)Nc2ccccn2)cc1Cl | . | 17% | 2% | 3% | . | 5.4µM*
CCC(CC)C(=O)Nc1nnc(S(=O)(=O)N(C)c2cc(C)cc(C)c2)s1 | . | . | . | . | . | -13%
COc1ccccc1NC(=O)C(=O)NCC(c1ccc2c(c1)OCO2)N1CCOCC1 (stereo not drawn) | . | . | . | . | . | 0%
N#C/C(=C(/O)CN1CCCC1)c1nc(-c2ccccc2)cs1 | . | 3.2µM* | 4µM* | ? | . | 19µM*
Cc1ccc(C)c(NC(=O)c2cnn(-c3ccccc3)c2C)c1 | . | ? | 30% | 6% | . | 21µM*
CCN(CC)c1ccc(-c2nc3cnccn3c2NC2CCCC2)cc1 | 0% | -3% | 15% | -1% | -18% | 11µM*
SMILES | KinaseGlo FLuc | Rab9 prom act | NPC1 promoter act | ELG1 genotoxic | SMN2 splice enh | FLuc counter
Cc1ccc(-c2nc(C)c(C(=O)O)s2)cc1 | -2% | ? | -14% | ? | . | 4.8µM*
COc1ccc(CC(=O)OCC(=O)NC2CCCCC2)cc1OC | . | . | . | 1% | . | .
Cc1ccc(NC(=O)CSc2nsc(SCC(=O)Nc3ccc(C)cc3C)c2C#N)c(C)c1 | . | -5% | -6% | 7% | . | 4%
Cc1ccccc1NC(=O)c1ccc2nccnc2c1 | . | 15% | -5% | -6% | . | ?
COC(=O)c1cccc(N(CC(=O)NC2CCCCC2)C(=O)CNC(=O)c2cccs2)c1 | . | -3% | -4% | -8% | . | 2%
CC1CCCN(C(=O)c2ccc(-c3ccccc3Cl)o2)C1 (stereo not drawn) | . | 2.5µM* | 3.5µM* | 15µM* | . | 8.5µM*
COc1ccc(COC(=O)Oc2ccc(CNC(C)=O)cc2OC)c([N+](=O)[O-])c1 | . | -2% | -4% | 0% | . | 13µM*
Cc1ccc(C(=O)Nc2nccs2)cc1S(=O)(=O)N1CCCCC1 | 7% | 3% | 0% | -2% | -32% | 17µM*
Clc1ccc2nc(-c3ccc(N4CCOCC4)cc3)c(Nc3ccccc3)n2c1 | . | . | . | . | 2% | ?
Cc1cc(C(=O)CN2C(=O)c3cccc(N)c3C2=O)c(C)n1Cc1cccs1 | -2% | 1.1µM* | 1.3µM* | 2.9µM* | 8.9µM* | 1.1µM*
Cc1nn(C(=O)c2ccc(Cl)cc2)c(C)c1S(=O)(=O)N1CCOCC1 | . | . | . | . | . | -18%
CCCCCCCCCCCCC/C=C\[C@@H](O)[C@H](CO)NC(C)=O | -2% | . | . | . | . | .
Cc1ccccc1OCc1nnc(SCc2cc(=O)c3ccc(C)c(C)c3[nH]2)n1C | . | . | . | . | . | 2%
CN1c2ccccc2C(=O)/C(=C\Nc2ccc(F)cc2)S1(=O)=O | . | -1% | -6% | -2% | . | 12µM*
CCOc1cccc(CC(=O)N2CCc3c([nH]c4ccc(OC)cc34)C2c2ccc(F)cc2)c1OCC (stereo not drawn) | . | . | . | . | 0% | -1%
COc1ccc(-n2nnnc2C2CCN(S(=O)(=O)c3cc(Cl)ccc3OC)CC2)cc1 | . | . | . | . | -59% | 3%
O=S(=O)(Nc1cccc(-c2ccc(N3CCCC3)nn2)c1)c1ccc(F)cc1F | . | . | . | . | . | 15µM*
COc1cccc(C(=O)Nc2ccc(C)cc2)c1 | -15% | 1µM* | 1.4µM* | 1.8µM* | 11µM* | 6µM*
CC(C)(C)C(=O)Nc1ccc(C(=O)NNC(=O)c2ccccc2)cc1 | -2% | 20% | 17% | 10% | 8% | ?
O=C(CNC(=O)c1ccc(Cl)cc1Cl)OCCOc1ccccc1 | . | 13% | 15% | 7% | . | 17µM*
CCOc1c2ccc(C(=O)NCCc3ccc(C)cc3)cc2nn1CC | -7% | -1% | 1% | 4% | -29% | -2%
Cc1ccc2c(c1)C(c1ccc(F)cc1)N(C(=O)c1ccc(S(=O)(=O)N3CCCCC3)cc1)CC(=O)N2 (stereo not drawn) | . | . | . | . | 3% | -2%
CCOC(=O)c1ccc(NC(=S)Nc2ccccc2)cc1 | 0% | -2% | 1% | 8% | ? | ?
c1cn2c(NC3CCCC3)c(-c3ccc(N4CCOCC4)cc3)nc2cn1 | -4% | ? | ? | ? | 13% | 2.1µM*
O=C(Nc1ccc(OCC(=O)N2CCN(S(=O)(=O)c3ccccc3)CC2)cc1)c1ccco1 | -7% | -1% | 3% | -4% | 22% | 11µM*
